# Screening data (PubChem)
# IL-1B inflam inh: inhibitors of inflammasome signaling (IL-1 beta secretion); THP-1 LPS/ATP IL-1B secretion, AlphaLISA, 16 h; active compounds read low; activity change, % at 57.5 µM; 4.7% of 360,000 active; in the data active means activity change below about -50%; inconclusive means mostly about -30% to -49%
#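 Secreted IL-1B measured by AlphaLISA bead assay after 16 h compound exposure of THP-1 cells; compounds (final up to 57.5 uM) added 1 h before LPS (250 ng/mL) and ATP (1.25 mM) stimulation; lower signal means less secretion.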
# ATXN viability: viability counter-screen for ATXN expression inhibitors; S2 cells (HEK-293 line with an ATXN2-luciferase reporter) viability, CellTiter-Fluor protease fluorescence, 24 h; Potency, µM (doses to about 56.7 µM), most hits filed as cytotoxic; 0.49% of 400,000 active; AID 651635; further: nearly all actives have a fitted effect of over 40% in size
# SW480 rereplic: inducers of DNA re-replication in SW480 colon cancer cells. AID 624297. Potency, µM (titrated, usually from 46.1 µM), hits mostly activators. SW480 DNA re-replication, Hoechst DNA content imaging, 48 h. 1.8% of 340,000 active; further: nearly all actives have a fitted effect of over 55% in size
#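 Per well, 250 cells were exposed to pinned compound for 48 hr. Nuclear DNA was visualised with Hoechst (40 min, 37 C) and total object intensity recorded by fluorescence scanning.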
# ATXN2 expr inh: inhibitors of ATXN2 expression. HEK-293 ATXN2-luciferase reporter, luminescence, 24 h. Potency, µM (series often up to 57 µM), usual class: inhibitors. 0.72% of 360,000 active. AID 1745845; further: nearly all actives have a fitted effect of over 55% in size
#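 ATXN2-luciferase reporter cells (luciferase flanked by upstream and downstream ATXN2 gene portions) were treated 24 h at 37 °C with compounds at up to 57 uM. SteadyGlo luminescence gave expression; GF-AFC fluorescence gave viability.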
# MCF10A rereplic: DNA re-replication induction in MCF 10a cells; AID 624296; 2.9% of 350,000 active; Potency, µM (top dose mostly 46.1 µM), usual class: activators; MCF 10A DNA re-replication, Hoechst nuclear intensity, 48 h; further: nearly all actives have a fitted effect of over 50% in size
# PINK1 modulator: changes PINK1 expression; Potency, µM (doses to about 76.6 µM), most hits filed as activators; PINK1 immunofluorescence, high-content cytometry, 24 h; 0.2% of 410,000 active; active means well fitted activation curve with a large enough effect; inconclusive means small, poorly fitted or top-dose-only effect; cell line not stated here; further: nearly all actives have a fitted effect of over 65% in size
#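 Decision-based qHTS: stable cells, 24 h exposure to five compound concentrations, CCCP as control. Fixed cells stained for PINK1 plus nuclear, mitochondrial and cell markers, cytometer read.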
# Numbers stand for hits; – = inactive; ? = inconclusive; · = not tested or not shown; [ ] = dose if it differs, or a comment. Only some compounds are listed: those with a hit (about 7.1% of all), similar ones and a draw of the others. Unless noted, the call rests on the fitted dose curve; in most records, active means well fitted curve in the direction sought with a large enough effect; inconclusive means small, poorly fitted or top-dose-only effect, or another doubt; inactive means no such curve, though single readings can be large; an effect the other way counts as inactive or inconclusive.
SMILES,IL-1B inflam inh,ATXN viability,SW480 rereplic,ATXN2 expr inh,MCF10A rereplic,PINK1 modulator
CCOc1cc(C#N)c(NC(=O)Cn2nnc(-c3ccc(C)cc3)n2)cc1OCC,·,–,·,–,·,–
COc1cc(CNC2CCCC2)c(Br)cc1OC1CCCC1,?,–,–,–,–,–
Cc1cccc(N2CCN(C(=O)N3CCCCC3)CC2)c1C,–,–,–,–,?,–
Cc1ccc(OCC(O)CN2CCN(c3ccc(C)cc3)CC2)cc1 (stereo unspecified),–,–,–,–,0.82µM,–
C/C(N)=C(/C#N)C(=O)COC(=O)c1cccc(O)c1,-54,?,–[1.84 µM],–,–,–
Cc1ccc(-c2cc3c(N4CCN(c5cc(C)ccc5C)CC4)nccn3n2)cc1,·,–,·,–,·,–
Cc1cccc(Nc2nc(N)c([N+](=O)[O-])c(NCc3ccccc3)n2)c1,·,–,?,–,18.4µM,–
CC(C)OC(=O)CSc1nnc(-c2ccc(O)cc2)n1Cc1ccccc1,–,–,–,–,–,–
COc1ccc(N(Cc2ccccc2)S(=O)(=O)c2cc(C(=O)O)ccc2Cl)cc1,–,–,–,–,18.4µM,–
CCOC(=O)N1CCN(c2nnc(-c3ccccc3)c3ccccc23)CC1,?,–,–,–,–,–
CCCCCCCCCCn1ccc(=N)cc1,-95,–,21µM,?,?,?
CC(C)(Oc1ccc(Cl)cc1)C(=O)Nc1nc2ccc(S(C)(=O)=O)cc2s1,·,?,·,–,·,–
Cc1c(Cl)cccc1NC(=O)CC(c1ccc(F)cc1)N1Cc2ccccc2C1=O (stereo unspecified),·,·,·,·,·,–
NC(=O)C1CCCN(Cc2ccc3c(c2)CN(Cc2ccccc2)CCO3)C1 (stereo unspecified),·,–,·,·,·,–
COc1cccc(/C=C/c2nccc3ccccc23)c1OC,·,·,·,·,·,–
CCc1c(C2CC2)ncn1Cc1cccc(-c2ccccc2)c1,-59.8,·,·,·,·,·
CCN1CCN(c2ccc(S(=O)(=O)N3CCCCC3)cc2NC(=O)Cc2ccc(OC)cc2)CC1,-80,–,–,–,?,–
CC(C)S(=O)(=O)c1oc(-c2cccs2)nc1S(=O)(=O)c1ccc(F)cc1,·,·,·,·,·,–
CN(C)CCNC(=O)/C(=C/c1ccc(-c2ccc(Cl)cc2Cl)o1)NC(=O)c1ccccc1,-67,?,?,–,7.3µM,–
COc1ccc(C2CC(c3cccs3)n3nc(N)nc3N2)cc1 (stereo unspecified),-58.6,–,?,–,?,–
CCC(=O)Nc1nc(C)c(-c2csc(Nc3cccc(C(=O)O)c3)n2)s1,–,–,–,–,–,–
O=C1NC(=S)/C(=C\c2ccc(-c3ccccc3Cl)o2)S1,–,?,–,–,6.51µM,?
O=C1c2cnc3nc(SCc4ccccc4)nn3c2CC2c3ccccc3CCN12 (stereo unspecified),–,–,4.1µM,–,2.3µM,–
COc1ccccc1C1CCN(Cc2ccc3ccccc3c2)CC1,-61,?,–,?,?,?
COc1cccc(C(=O)NNc2nc(C)cc(C)n2)c1,–,–,0.52µM,–,?,–
SMILES,IL-1B inflam inh,ATXN viability,SW480 rereplic,ATXN2 expr inh,MCF10A rereplic,PINK1 modulator
CCc1nc(N2CCN(C(C)=O)CC2)c2c3c(sc2n1)CC(C(C)(C)C)CC3 (stereo unspecified),–,?,–,·,–,–
C=CCOc1ccc(/C=C/C(=O)OCC(=O)NCc2cccc(OC)c2)cc1,–,–,–,–,?,–
Cc1ccc(S(=O)(=O)Nc2cccc3cccnc23)c([N+](=O)[O-])c1,-73,?,18µM,10µM,?,–
C[C@@H]1CCCCO[C@@H](CN(C)Cc2ccc(C(F)(F)F)cc2)[C@@H](C)CN([C@H](C)CO)C(=O)c2cc(N(C)C)ccc2O1,-53,22µM,·,?,·,–
CCC(CC)C(=O)N(CCc1ccc(OC)cc1)Cc1nc2ccccc2c(=O)[nH]1,-54,?,21µM,–,23µM,·
COC(=O)[C@@]12C[C@@H](CC(=O)NCc3ccccc3)C(=O)N(Cc3cccc4ccccc34)C1=CCC(C)(C)C2,-83,·,·,·,·,·
CC(C)(C)c1ccc(C(=O)N2CCC2(C)C(=O)Nc2cccc(C#N)c2)cc1 (stereo unspecified),–,–,·,–,·,–
O=C(Nc1ccc(Cl)cc1)NC1CCCC1Cc1ccco1 (stereo unspecified),-89.4,–,–,–,–,–
CC1=CC(C)(C)N2C(=O)C(=Nc3ccc(O)cc3)c3cccc1c32,-53,·,?,?,–,–
Clc1ccccc1CSc1nc(NCCc2ccccc2)c2ccccc2n1,·,·,·,·,·,–
Cc1ccc(NC(=S)NNc2ccc([N+](=O)[O-])cc2S(=O)(=O)Nc2ccccc2C(=O)O)cc1C,–,32µM,–,–,?,–
COc1ccc(/C=C/C(=O)NCc2c(C)nn(C)c2C)cc1COc1ccc(Br)cc1,–,?,?,–,3.7µM,?
CCN(CC)C(=O)CSc1nc2cc3c(cc2c(=O)n1CCCCCC(=O)NCc1ccc(OC)cc1)OCO3,-64.5,–,–,–,18.4µM,–
CCOc1ccccc1C(=O)Nc1ccc2nc(N(CC)CC)cc(C)c2c1,·,?,·,–,·,–
CC1Nc2ncnc(N3CCc4ccccc4C3)c2N(Cc2ccc(Br)cc2)C1=O (stereo unspecified),?,?,?,?,?,–
O=C(CCC1CCCCC1)Nc1ccc(C(=O)c2ccncc2)cc1,-92,–,–,–,–,–
COc1ccccc1NC(=O)/C(C#N)=C/c1c(C)nn(-c2ccc(F)cc2)c1Cl,–,–,–,–,–,–
O=C(CCl)N(c1ccc(Cl)cc1)c1c[nH]c2ccccc12,-108.7,17.8µM,20.6µM,?,2.59µM,–
C=CCc1cccc(/C=N/NC(=O)C(C)Nc2cccc(C)c2)c1O (stereo unspecified),–,–,3.3µM,–,–,–
Cc1cccc(OCCCC(=O)Nc2nc3ccccc3[nH]2)c1,–,–,–,13µM,–,–
CC(C)c1ccc(NC(=S)Nc2ccc(OC(F)(F)F)cc2)cc1,–,–,–,–,–,–
COc1ccc(C)c(-n2c(=O)n(Cc3ccccc3)c(=O)c3[nH]cnc32)c1,–,–,–,·,–,–
CC(C)(C)c1ccc(C(=O)NCc2ccc(Cl)cc2)cc1,–,–,?,–,–,–
CCN(CC)C(=O)CSc1nc(-c2cccs2)cc(-c2cccs2)c1C#N,–,–,–,–,?,–
Cc1ccc(C(=O)NCCc2cccs2)cc1,–,–,–,14µM,–,–
